Bioassay records: PubChem BioAssay, National Center for Advancing Translational Sciences (NCATS)
An excerpt weighted towards active compounds, which were near 19% of everything screened.
HT1080-NT tox = qHTS for induction of synthetic lethality in tumor cells producing 2HG: qHTS for the HT-1080-NT fibrosarcoma cell line. AID 686970, 2013. HT-1080-NT fibrosarcoma viability, CellTiter-Glo ATP luminescence, 48 h. hit rate 1.6% among 360,000. Potency, µM (titrated, usually from 46.1 µM), most hits filed as cytotoxic;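 further: NT is the 2HG producing partner of a matched IDH1 knockdown line; nearly all actives have a fitted effect of over 55% in size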
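A 48-hour cytotoxicity screen used HT-1080-NT cells plated 2 hours before compound delivery. ATP-based CellTiter-Glo luminescence measured viability, normalized to DMSO and no-cell controls.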
TDP1 cell noCPT = qHTS for Inhibitors of human tyrosyl-DNA phosphodiesterase 1 (TDP1): qHTS in cells in absence of CPT; DT40 Tdp1-/- hTDP1 cells, no CPT, ATP luminescence, 48 h; Potency, µM (top dose mostly 46.2 µM), hits mostly inhibitors; hit rate 15% among 420,000; further: nearly all actives have a fitted effect of over 55% in size
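Readout: luminescence from CellTiter-Glo after 30 min in the dark at RT. Cells: DT40 Tdp1-/- with stable hTDP1, 400/well. Exposure: compounds alone, ≥48 hr, 37 °C.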
KB-V1 cytotox = qHTS assay for MDR1-selective chemotherapeutics: Primary screen using the drug-selected MDR subline cells KB-V1. AID 1347076, 2019. KB-V1 MDR cells viability, CellTiter-Glo, 72 h. Potency, µM (doses to about 46.1 µM), most hits filed as cytotoxic. hit rate 3.4% among 400,000; further: nearly all actives have a fitted effect of over 60% in size
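qHTS viability screen in drug-selected KB-V1 MDR cells: 72 h compound treatment at 37 degrees C, ATP luminescence end point.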
HT1080 IDH1KD tx = qHTS for induction of synthetic lethality in tumor cells producing 2HG: qHTS for the HT-1080-IDH1KD cell line. hit rate 2% among 360,000. Potency, µM (series often up to 46.1 µM), usual class: cytotoxic. AID 686971, 2013. HT-1080 IDH1 knockdown viability, ATP luminescence, 48 h
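Knockdown cells (IDH1KD HT-1080) received compounds 2 h after plating at 750 cells/well and were kept 48 h at 37 °C in 5% FBS RPMI. A CellTiter-Glo luminescence read gave % activity for curve fitting.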
KB-3-1 tox = qHTS assay for MDR1-selective chemotherapeutics: Primary screen using the parental adenocarcinoma cell KB-3-1; KB-3-1 viability, CellTiter-Glo ATP luminescence, 72 h; Potency, µM (doses to about 46.1 µM), hits mostly cytotoxic; hit rate 1.4% among 400,000; further: nearly all actives have a fitted effect of over 60% in size
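Parental KB-3-1 adenocarcinoma cells in phenol-red-free DMEM with 10% FBS were pin-treated with compounds at several concentrations, incubated 72 h at 37 °C, and viability read by CellTiter-Glo luminescence; concentration-effect curves were fitted after normalization.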
DT40 TDP1 CPT = qHTS for Inhibitors of human tyrosyl-DNA phosphodiesterase 1 (TDP1): qHTS in cells in presence of CPT | hit rate 12% among 420,000 | AID 686979, 2013 | chicken DT40 Tdp1-/-;hTDP1 cells + 20 nM CPT, ATP luminescence, 48 h | Potency, µM (series often up to 46.2 µM), most hits filed as inhibitors; further: nearly all actives have a fitted effect of over 55% in size
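Chicken DT40 Tdp1-/- cells stably complemented with human TDP1 were seeded at 400 cells/well in medium containing 20 nM camptothecin, exposed to pin-transferred compounds, and grown at 37 °C for at least 48 hr. Viability was read as ATP luminescence.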
A number is an active result; 0 = inactive; ? = inconclusive; - = not tested or not shown; [ ] = dose if it differs, or a comment. The call rests on the fitted dose curve; in most records, active means well fitted curve in the direction sought with a large enough effect; inconclusive means small, poorly fitted or top-dose-only effect, or another doubt; inactive means no such curve, though single readings can be large; an effect the other way counts as inactive or inconclusive.

SMILES | HT1080-NT tox | TDP1 cell noCPT | KB-V1 cytotox | HT1080 IDH1KD tx | KB-3-1 tox | DT40 TDP1 CPT
O=C(CSc1nccc(=O)[nH]1)NC1CCCC1 | 0 | 0 | 0 | 0 | 0 | 0
Cc1cc(C)c(NC(=O)CCN2C(=O)c3ccccc3Sc3ncccc32)c(C)c1 | - | 21µM | ? | - | 0 | ?
CCCCCN1C(C(=O)c2ccccc2)=C(NC(=O)c2ccccc2Cl)c2ccccc2S1(=O)=O | - | 8.2µM | 0 | - | ? | ?
CCCOc1cccc(OCCSc2nc(C)cc(=O)[nH]2)c1 | 0 | 0 | ? | 0 | 0 | 0
c1ccc(Nc2nc(NCC3CCCO3)c3ccccc3n2)cc1 (centres undefined) | 23.1µM | 3.26µM | 20.6µM | 18.4µM | 16.4µM | 3.66µM
Cc1ccc(NC(=O)CNc2cccc(S(=O)(=O)N3CCCC3)c2)cc1F | ? | ? | 0 | 0 | ? | 0
Cc1cc(-n2nc3ccc(Cl)cc3n2)c(O)c(C(C)(C)C)c1 | - | 0 | - | - | - | 0
COc1ccc(NC(=O)C2(C)Cc3c(-c4cccc(C(F)(F)F)c4)ccnc3O2)cc1OC (centres undefined) | 20.6µM | 20.6µM | 0 | 14.6µM | ? | 16.4µM
CCCCC/C=C\C/C=C\C/C=C\C=C\[C@@H](O)CCCC(=O)O | - | 0[0.628 µM] | - | - | - | 0[0.628 µM]
Cc1ccc(CNC(=O)c2ccc(CNS(=O)(=O)c3ccc4c(c3)C(C)(C)C(=O)N4C)cc2)o1 | 0 | 0 | 0 | 0 | 0 | 0
CCN1CCN(S(=O)(=O)c2ccc(Cl)c(C(=O)N(C)Cc3ccc(C(C)(C)C)cc3)c2)CC1 | ? | 12µM | 0 | ? | ? | ?
N#C/C(=C\c1ccc(N2CCOCC2)cc1)c1ccccc1 | ? | 14.6µM | 0 | 0 | 0 | 20.6µM
C=CCc1c(C)nc(SC)nc1Nc1ccc(C(C)=O)cc1 | 0 | 20.6µM | 11.6µM | 0[9.24 µM] | 0 | 16.4µM
CCOc1cc2[nH]c(=S)n(CCCN3CCOCC3)c(=O)c2cc1OCC | 0 | ? | ? | 0 | 0 | ?
Cc1cccc(C(=O)Nc2cccc(C(=O)OCc3cc(=O)n4nc(C(C)C)sc4n3)c2)c1 | - | 14.6µM | - | - | - | ?
C#CCNC(=O)C1=C[C@H](c2ccc(Br)cc2)[C@@H](CCCO)[C@H](OCC)O1 | 0 | 13µM | 0 | 0 | 0 | ?
CCOc1ccc2c(c1)C(C)=CC(C)(C)N2S(=O)(=O)c1ccc(C)cc1 | 1.3µM | 6.5µM | 5.8µM | 1.8µM | 2.1µM | ?
O=C(CCC1CCCC1)Nc1ccccc1-c1ccccc1 | 0 | ? | 18µM | 0 | 0 | 0
O=C(C1CCC1)N1CCc2cc(S(=O)(=O)N3CCN(c4ccccc4)CC3)ccc21 | - | 0 | 0 | - | 0 | 0
COc1ccc(NC(=O)c2ccco2)cc1NC(=O)c1ccc(C)cc1 | 0 | ? | ? | 0 | 0 | 0
N#C/C(=C(/O)CCl)c1nc2ccccc2[nH]1 | ? | 5.2µM | 23µM | ? | ? | 2.6µM
CC(C)(C)c1ccc(-c2nc(C#N)c(NCc3cccnc3)o2)cc1 | ? | ? | 21µM | ? | 0 | 0
COc1ccc(NC(=O)CCCN2C(=O)CCn3nc(-c4cn(C)c5ccccc45)cc32)cc1 | - | 18µM | 0 | - | 0 | 23µM
COc1ccc(N(Cc2ccccc2)S(=O)(=O)c2cccc(C(=O)NCC3CCCO3)c2)cc1 (centres undefined) | 0 | 0 | ? | 0 | 0 | 0
Cc1onc(-c2c(Cl)cccc2Cl)c1C(=O)NCCc1ccncc1 | 0 | 0 | - | 0 | - | 0
SMILES | HT1080-NT tox | TDP1 cell noCPT | KB-V1 cytotox | HT1080 IDH1KD tx | KB-3-1 tox | DT40 TDP1 CPT
CC(=O)c1cc2c(cc1NC(=O)CSc1nnc(C3CC3)n1C)OCO2 | 0 | 0 | 0 | 0 | 0 | 0
CC(=O)c1cccc(NC(=O)CC(c2ccc(C)cc2)N2Cc3ccccc3C2=O)c1 (centres undefined) | - | 16µM | ? | - | 0 | ?
Cc1ccc(C)c(S(=O)(=O)N2CCN(c3nc(CN4CCOCC4)nc4sc(C)c(C)c34)CC2)c1 | 0 | 18µM | 0 | 0 | 0 | ?
Cc1ccc(N2CC(NC(=O)c3ccc4c(c3)OCO4)CC2=O)cc1 (centres undefined) | - | 0 | - | - | - | 0
CCOC(=O)c1c(C)[nH]c(N=Nc2ccc(C)cc2)c1C | 0 | 0 | ? | 0 | 0 | ?
CCCOc1c(OC)cccc1C1CC(=O)Nc2cc3c(cc21)OCO3 (centres undefined) | ? | 21µM | 16µM | 0[9.24 µM] | 10µM | ?
Cc1ccc(CC2SC(=O)NC2=O)cc1Cl (centres undefined) | 0 | 0 | 0 | 0 | 0 | 0
O=S(=O)(c1ccc(Cl)cc1Cl)n1ccnc1 | - | 0 | ? | - | 0 | 0
C#CCN(Cc1ccco1)C(=O)c1ccc(OC2CCN(Cc3ccccn3)CC2)cc1 | 0 | ? | 16µM | 0 | 0 | 18µM
CCCCOc1ccc(C2=NNC(=O)CC2)cc1 | ? | 0 | 0 | ? | 0 | 0
N=C1/C(=C/c2cccs2)C(=O)N=C2SN=C(SCc3ccccc3)N12 | 0 | 0 | 23µM | 0 | ? | 0
CC(Oc1ccccc1)C(=O)Nc1cccc(-c2cn3cccnc3n2)c1 (centres undefined) | - | ? | 0 | - | 0 | ?
CCOC(=O)C(CC)Sc1ncnc2sc3c(c12)CCCC3 (centres undefined) | - | ? | 0 | - | 0 | ?
Cc1ccc(-c2csc3ncnc(Nc4ccc(C(=O)O)cc4)c23)cc1 | 0 | ? | 0 | 0 | 0 | ?
